Assay outcomes: PubChem BioAssay, National Center for Advancing Translational Sciences (NCATS)
This is a sample that favours compounds with a hit; in the whole collection about 5.1% have one here.
KDM4E inh: inhibitors of human JMJD2E histone demethylase. B2RXH2. JMJD2E catalytic domain, FDH-coupled NADH fluorescence (FDH is formaldehyde dehydrogenase). Potency, µM (doses to about 57.1 µM), inactives show top-dose activity change, negative = inhibition, most hits filed as inhibitors. 1.6% of 230,000 active; active = well fitted inhibition curve with a large enough effect, not every such curve was filed as active; inconclusive = small, poorly fitted or top-dose-only effect, or another doubt; inactive = no such curve, though single readings can be large or run the other way;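 note: potency is the fitted concentration of half-maximal effect; 0% = wells with enzyme and -100% = buffer wells without enzyme; nearly all actives have a fitted effect of over 50% in size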
Target sequence (B2RXH2 1-337 limits assumed): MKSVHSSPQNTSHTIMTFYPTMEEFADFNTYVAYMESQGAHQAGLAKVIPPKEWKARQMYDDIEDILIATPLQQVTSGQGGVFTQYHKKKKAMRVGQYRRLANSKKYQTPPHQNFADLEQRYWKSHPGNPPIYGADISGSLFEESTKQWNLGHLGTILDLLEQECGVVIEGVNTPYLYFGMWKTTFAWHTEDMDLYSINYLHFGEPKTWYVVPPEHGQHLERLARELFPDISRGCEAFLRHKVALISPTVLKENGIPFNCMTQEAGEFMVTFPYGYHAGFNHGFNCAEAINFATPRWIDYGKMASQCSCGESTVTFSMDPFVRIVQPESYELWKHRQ
Tau fluor cs: counter-screen for tau fibril formation inhibitors | tau K18 P301L Alexa594 fluorescence, heparin fibrillization | Potency, µM (doses to about 57.7 µM), for the others: at the top dose activity change, negative = decrease | 0.93% of 280,000 active | AID 1463; note: potency is the fitted concentration of half-maximal effect; nearly all actives have a fitted effect of over 55% in size
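Human K18 P301L tau (15 uM unlabeled plus 0.24 uM Alexa 594-labeled, final) in 100 mM sodium acetate pH 7 was mixed with compound and 20 uM heparin and incubated 6 hr at 37 C.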
Tau fibril ThT: inhibitors of human tau fibril formation, thioflavin T binding | P10636 | recombinant tau K18 P301L, heparin-induced fibrillization, ThT fluorescence | Potency, µM (series often up to 57.4 µM), without a hit: at the top dose activity, negative = inhibition, most hits filed as inhibitors | 2.1% of 270,000 active | AID 1460; note: potency is the fitted concentration of half-maximal effect; nearly all actives have a fitted effect of over 55% in size
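ThT emission at 510 nm, taken 1 hr after adding 30 uM dye, quantifies aggregates formed when 20 uM heparin acts on human tau K18 P301L for 6 hr at 37 C.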
NPSR antagonist: blocks cAMP signaling of the human neuropeptide S receptor; CHO-NPSR cells, cAMP TR-FRET, antagonist mode; Q6W5P4; Potency, µM (series often up to 38.3 µM), inactives show at the highest dose activity change, negative = inhibition, actives largely listed as inhibitors; 1% of 220,000 active; note: potency is the fitted concentration of half-maximal effect; nearly all actives have a fitted effect of over 50% in size
Target sequence (Q6W5P4 whole entry, looked up): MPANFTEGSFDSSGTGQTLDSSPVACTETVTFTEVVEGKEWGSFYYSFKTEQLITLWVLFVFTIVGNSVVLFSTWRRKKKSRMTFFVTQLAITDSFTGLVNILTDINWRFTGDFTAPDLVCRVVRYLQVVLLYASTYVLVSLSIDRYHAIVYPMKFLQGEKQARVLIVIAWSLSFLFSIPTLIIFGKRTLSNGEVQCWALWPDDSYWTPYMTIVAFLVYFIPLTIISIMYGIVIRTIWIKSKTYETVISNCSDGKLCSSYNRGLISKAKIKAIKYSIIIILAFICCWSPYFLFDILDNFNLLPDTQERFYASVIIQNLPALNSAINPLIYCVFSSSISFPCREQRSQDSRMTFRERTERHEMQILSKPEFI
Tau fibril FP: blocks human tau fibril formation measured by polarization | P10636 | K18 P301L tau heparin fibrillization, Alexa594 FP, 6 h | Potency, µM (highest dose often 57.7 µM), for the others: at the top dose activity, negative = inhibition, usual class: inhibitors | 0.39% of 280,000 active; note: potency is the fitted concentration of half-maximal effect; nearly all actives have a fitted effect of over 55% in size
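Read-out: fluorescence polarization of Alexa 594-labeled tau (0.24 uM), 555 nm excitation, 632 nm emission. Mixtures held 15 uM unlabeled K18 P301L, compound and 20 uM heparin, pH 7 acetate buffer, incubated 6 hr at 37 C.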
PNC inhibitor: inhibitors of perinucleolar compartment assembly; PC3M PTB-GFP, PNC prevalence imaging, 16 h; hits give low values; activity change (PNC), negative = inhibition, % at 10 µM; 3.1% of 140,000 active;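 active = readout at or below -70, meaning at least 70% loss of cells showing the perinucleolar compartment, a nuclear body marking cancer cells; inconclusive = readout between -30 and a set limit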;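 note: plate controls were DMSO wells for no effect and camptothecin positive control wells for full effect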
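Compounds are pinned in duplicate onto adhered PC3M cells stably expressing GFP-tagged PTB and incubated 16 h at 37 C. Cells are then fixed, nuclei stained with Hoechst, and PNC-positive cells counted.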
Numbers without * were called inactive; [ ] = dose if it differs, or a comment. Unless noted, calls come from the whole dose curve; as a rule, active = well fitted curve in the direction sought with a large enough effect; inconclusive = small, poorly fitted or top-dose-only effect, or another doubt; inactive = no such curve, though single readings can be large; an effect the other way counts as inactive or inconclusive. Unless noted, % is set by controls: 0 for no effect and ±100 for the full control effect.

How did COc1cc(C(C[N+](=O)[O-])c2c(C)[nH]c3ccccc23)ccc1O (centres undefined) do in these assays?
KDM4E inh: 8%; Tau fluor cs: -28%; Tau fibril ThT: inconclusive; NPSR antagonist: -15%; Tau fibril FP: 11%; PNC inhibitor: -3

What do the screens show for `Cc1ccc(/C=C/C(=O)Nc2ccc(Cl)cc2Cl)cc1`?
Tau fluor cs: 11%; Tau fibril ThT: 3%; Tau fibril FP: 3%

Results for O=C(c1cccc(Br)c1)c1conc1C(=O)c1ccco1 ?
KDM4E inh: -14%; Tau fluor cs: -7%; Tau fibril ThT: -1%; NPSR antagonist: -2%; Tau fibril FP: -3%; PNC inhibitor: -114*

What do the screens show for `CCCN1Cc2cccc(C(=O)Nc3ccc4c(c3)OCCO4)c2C1=O`?
KDM4E inh: 7%; Tau fluor cs: inconclusive; Tau fibril ThT: inconclusive; NPSR antagonist: -15%[46.1 µM]; Tau fibril FP: 4%; PNC inhibitor: -106*

What do the screens show for `O=C1N=c2ccc(Br)cc2=C1c1sc(=S)n(NS(=O)(=O)c2ccccc2)c1O`?
KDM4E inh: 0%; Tau fluor cs: 14µM*[quencher]; Tau fibril ThT: 11µM*; NPSR antagonist: -44%; Tau fibril FP: inconclusive

Results for CCc1cccc2c(C(=O)CSc3nncn3-c3ccc(OC)cc3)c[nH]c12 ?
KDM4E inh: -9%; Tau fluor cs: inconclusive; Tau fibril ThT: -15%; NPSR antagonist: -4%; Tau fibril FP: -3%; PNC inhibitor: -104*

What do the screens show for `CCn1c(=N)c(C(=O)NCC2CCCO2)cc2c(=O)n3cc(C)ccc3nc21` (centres undefined)?
Tau fluor cs: 1%; Tau fibril ThT: 6%; Tau fibril FP: 1%

How did CC(=O)N1CCN(c2cc(N3CCc4ccccc4C3)c(F)cc2[N+](=O)[O-])CC1 do in these assays?
KDM4E inh: 7%; Tau fluor cs: -23%; Tau fibril ThT: 16µM*; NPSR antagonist: -27%[46.1 µM]; Tau fibril FP: 3%; PNC inhibitor: 5

What do the screens show for `Cc1nn(-c2ccccc2)c2c1C(c1cccs1)C(C#N)=C(N)O2` (centres undefined)?
KDM4E inh: -23%; Tau fluor cs: inconclusive; Tau fibril ThT: inconclusive; NPSR antagonist: -15%[46.1 µM]; Tau fibril FP: -5%; PNC inhibitor: -27

What do the screens show for `Cc1ccc(C)c(NC(=O)c2cc(S(=O)(=O)N3CCN(c4cccc(Cl)c4)CC3)ccc2F)c1`?
Tau fluor cs: -11%; Tau fibril ThT: 2%; Tau fibril FP: -17%

What do the screens show for `Cc1cccc(C(=O)N2CCNC(=O)C2CC(=O)Nc2ccc(F)cc2)c1` (centres undefined)?
Tau fluor cs: -6%; Tau fibril ThT: -8%; Tau fibril FP: -4%

Results for CC(=O)c1cccc(NC(=O)c2ccc(NS(=O)(=O)c3c(C)noc3C)cc2)c1 ?
KDM4E inh: 6%; Tau fluor cs: -15%; Tau fibril ThT: -13%; NPSR antagonist: 4%[46.1 µM]; Tau fibril FP: -4%; PNC inhibitor: -17

How did Cc1ncsc1C(=O)N1N=C2/C(=C/c3ccc(N4CCOCC4)cc3)CCCC2C1c1ccc(N2CCOCC2)cc1 (centres undefined) do in these assays?
KDM4E inh: -1%; Tau fluor cs: -22%; Tau fibril ThT: 14µM*; NPSR antagonist: inconclusive; Tau fibril FP: 5%; PNC inhibitor: inconclusive

Results for Cc1cccc(-c2nc(C)c(CCNC(=O)C(=O)Nc3ccccc3C#N)s2)c1 ?
Tau fluor cs: -13%; Tau fibril ThT: -20%; Tau fibril FP: -10%

Results for CC(/C=N/N1CCN(c2ccc(C)cc2)CC1)=C\c1ccccc1 ?
KDM4E inh: -1%; Tau fluor cs: -8%; Tau fibril ThT: inconclusive; NPSR antagonist: 16%; Tau fibril FP: inconclusive; PNC inhibitor: inconclusive

Results for Cc1cc(N2C(=O)C(O)=C(C(=O)c3ccc(C)o3)C2c2cccs2)no1 (centres undefined) ?
KDM4E inh: inconclusive; Tau fluor cs: 9%; Tau fibril ThT: -5%; NPSR antagonist: 7.9µM*; Tau fibril FP: 6%; PNC inhibitor: 17

How did CCOC(=O)C1=C(C)N(c2ccccc2)C(=O)/C1=C\c1ccc(O)c(OC)c1 do in these assays?
KDM4E inh: 4.5µM*; Tau fluor cs: 25µM*[quencher]; NPSR antagonist: -31%; Tau fibril FP: 35µM*

How did CCc1ccc(Oc2c(C(F)(F)F)oc3c(CN4CCC(C)CC4)c(O)ccc3c2=O)cc1 do in these assays?
Tau fluor cs: -3%; Tau fibril ThT: -10%; Tau fibril FP: 14%

Results for CC1(C)Cc2ccccc2-c2nnc(SCc3ccccc3)n21 ?
KDM4E inh: 3%; Tau fluor cs: -3%; Tau fibril ThT: -10%; NPSR antagonist: -25%[46.1 µM]; Tau fibril FP: 5%; PNC inhibitor: -7

How did CCn1c(C(=O)N2CCc3ccccc3C2)cc2oc3ccccc3c21 do in these assays?
KDM4E inh: 2%; Tau fluor cs: -13%; Tau fibril ThT: -15%; NPSR antagonist: -30%[46.1 µM]; Tau fibril FP: 2%; PNC inhibitor: 2

How did CCOc1ccc(N(C(C)C(=O)NCCSc2ccc(Cl)cc2)S(C)(=O)=O)cc1 (centres undefined) do in these assays?
Tau fluor cs: -21%; Tau fibril ThT: -13%; Tau fibril FP: 1%

How did CC(C)Oc1ccc(CNC(=O)Cn2ncn3nc(-c4cccs4)cc3c2=O)cc1 do in these assays?
Tau fluor cs: -5%; Tau fibril ThT: -8%; Tau fibril FP: 4%

What do the screens show for `Cc1ccc(NC(=O)c2cnc(SCC(=O)N3CCCc4ccccc43)n(C)c2=O)cc1`?
Tau fluor cs: -5%; Tau fibril ThT: 2%; Tau fibril FP: -10%

Results for CCOc1ccc(CCNC(=O)c2ccc3c(c2)N(Cc2ccccc2)C(=O)c2ccccc2S3=O)cc1OCC (centres undefined) ?
Tau fluor cs: -17%; Tau fibril ThT: 1%; Tau fibril FP: 1%

What do the screens show for `Cc1cccc(C2C3=C(Nc4[nH]n(-c5ccccc5)c(=O)c42)c2ccccc2C3=O)c1` (centres undefined)?
KDM4E inh: 3%; Tau fluor cs: inconclusive; Tau fibril ThT: 16µM*; NPSR antagonist: -30%; Tau fibril FP: -3%; PNC inhibitor: -29

What do the screens show for `CN1c2ccccc2C(C)(C)[C@]12C=Cc1cc(O)ccc1O2`?
KDM4E inh: -11%; Tau fluor cs: inconclusive; Tau fibril ThT: 22µM*; NPSR antagonist: 13µM*; Tau fibril FP: -1%; PNC inhibitor: -14

Results for CCOC(=O)CNC(=O)CSc1nc2cccnc2n1C1CCCCC1 ?
KDM4E inh: -4%; Tau fluor cs: -9%; Tau fibril ThT: 0%; NPSR antagonist: -6%[46.1 µM]; Tau fibril FP: inconclusive; PNC inhibitor: -93*

Results for CCCCn1c(/C=N/Nc2nc3ccccc3[nH]2)nc2ccccc21 ?
KDM4E inh: inconclusive; Tau fluor cs: inconclusive; Tau fibril ThT: inconclusive; NPSR antagonist: 13µM*; Tau fibril FP: 9%; PNC inhibitor: -25
